Experimental findings from PubChem BioAssay (NCATS) are described below.

Records with an inconclusive call do not appear. Calls of active or inactive are those of the source. Unless noted, calls follow the shape of the dose curve; as a rule, active = well fitted curve in the direction sought with a large enough effect; inconclusive = small, poorly fitted or top-dose-only effect, or another doubt; inactive = no such curve, though single readings can be large; an effect the other way counts as inactive or inconclusive.

A short description of experiment [1]: qHTS Assay for Identifying Gametocytocidal Compounds (AID 743244). Also: potency is read from the fitted curve at half-maximal effect.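 As to max response: % is scaled to controls: 0 for no effect and ±100 for the full control effect; actives lower the fluorescent signal which means gametocytes are killed.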 To be noted: P. falciparum 3D7 stage III-V gametocytes, alamarBlue, 72 h; max response: stronger effect = lower value. Put shortly:
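3D7 gametocytes, stages III–V, 20,000/well; cpd 72 h, 37 °C/5% CO2; + alamarBlue 24 h; fluor. Ex 525/Em 598.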
(qHTS replaces the single test concentration by a dilution series.)

The nature of experiment [2]: qHTS assay for measurement of the activity of small molecule inhibitors on Zika virus induced Caspase-3 activity in human iPSC derived neural progenitor cells (hNPCs) (AID 1224857). Also: % of control where 0% means no effect; nearly all actives have a fitted effect of over 65% in size. The method in brief:
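Cells were plated at 350 per well and grown 16 to 20 hours. Compound pretreatment lasted one hour, after which ZIKV (2 FFU/cell) was added for 6 hours. Percent inhibition was normalized between uninfected and infected controls.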

The nature of experiment [3]: qHTS assay for measurement of the activity of small molecule inhibitors on Zika virus induced Caspase-3 activity in human astrocytoma cells (AID 1224859).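 Also: plate controls were ZIKV-infected untreated cells for no effect and uninfected cells for full effect.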 The method in brief: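 Percent inhibition of virus-induced caspase-3/7 signal is calculated against uninfected and ZIKV-infected control cells. Cells are SNB-19, infected at 2 FFU/cell for 6 h after 1 h compound exposure.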

Experiment [4] is described as follows: qHTS assay to identify small molecule inhibitors of chordoma cells - UCH-1 (AID 1259355). Also: nearly all actives have a fitted effect of over 55% in size. Also: potency is read from the fitted curve at half-maximal effect. The method in brief:
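A 48hr growth-inhibition format: each drug tested at 15 concentrations together with added auranofin, camptothecin, doxorubicin, rubitecan and topotecan, with cell viability quantified as CellTiter-Glo luminescence.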

The nature of experiment [5]: qHTS assay to identify small molecule inhibitors of chordoma cells - UCH-2 (AID 1259356). Also: % is scaled to controls: 0 for no effect and ±100 for the full control effect.
Experiment [6] in a line: NS1 protein of Zika virus - qHTS assay to identify small molecule inhibitors in human HEK 293 cells (AID 1347053).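 Also: plate controls were infected untreated cells for no effect and uninfected cells for full effect; nearly all actives have a fitted effect of over 55% in size.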 Put shortly: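 Read-out is a two-antibody TR-FRET for ZIKV NS1, normalized between uninfected cells and infected cells. Compound added 1 h before MR766 infection at MOI 0.5; human HEK 293 cells incubated 24 h, 37 C.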
Experiment [7] can be described thus: qHTS profiling for inhibitors of Plasmodium falciparum (3D7) proliferation (AID 743322).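 Also: infected erythrocytes exposed to compound for 72 h before lysis; 100% = DMSO vehicle wells and 0% = 0.29 µM artemisinin.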 To be noted: P. falciparum 3D7 proliferation; at 28.7 µM (top of the series) unless noted. Put shortly: (§1)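 Parasite DNA was quantified by SYBR Green I fluorescence (ex 485, em 535 nm) after overnight lysis in saponin/Triton buffer at room temperature. Cultures at 0.3% parasitemia and 2.5% hematocrit were first exposed to compound for 72 h at 37 C; signals were normalised to artemisinin (0.29 uM) and vehicle wells.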

Experiment [8] can be described thus: qHTS profiling for inhibitors of Plasmodium falciparum (DD2) proliferation (AID 743323; call rule not given here). The following applies: lower = more inhibition; at 28.7 µM (top of the series) unless noted. Put shortly:
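Parasite DNA quantified by SYBR Green fluorescence (ex 485, em 535 nm) after saponin/Triton lysis and overnight dark incubation. Cultures: 0.3% parasitemia, 2.5% hematocrit, 72 h, 37 C; data scaled between DMSO and 0.29 uM artemisinin.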

Experiment [9] in a line: qHTS profiling for inhibitors of Plasmodium falciparum (HB3) proliferation (AID 743324).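 Also: 100% = DMSO vehicle wells and 0% = artemisinin-treated control wells.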 The following applies: Plasmodium falciparum HB3 blood-stage proliferation; at 28.7 µM (top of the series) unless noted. Put shortly: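 SYBR Green fluorescence (485 ex/535 em) of lysed cultures, incubated overnight at room temperature in the dark, quantifies parasite DNA. Infected erythrocytes at 0.3% parasitemia and 2.5% hematocrit were exposed 72 h; values normalized to DMSO and 0.29 uM artemisinin controls.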

Experiment [10] in a line: qHTS profiling of the MIPE4 collection as inhibitors of Plasmodium falciparum (3D7) proliferation (AID 743344; call rule not given here;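 also: scaled between DMSO vehicle wells and 0.29 µM artemisinin as full inhibition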). To be noted: P. falciparum 3D7 in erythrocytes, SYBR Green DNA fluorescence, 72 h; at 28.5 µM (top of the series). The method in brief: as §1
A short description of experiment [11]: qHTS profiling of the MIPE4 collection as inhibitors of Plasmodium falciparum (DD2) proliferation (AID 743345; call rule not given here). The following applies: P. falciparum Dd2 in erythrocytes, SYBR Green DNA, 72 h; at 28.5 µM (top of the series). Put shortly:
as §1

A short description of experiment [12]: qHTS profiling of the MIPE4 collection as inhibitors of Plasmodium falciparum (DD2) proliferation (Rep 2) (AID 743346; call rule not given here). To be noted: P. falciparum Dd2 in erythrocytes, SYBR Green DNA, 72 h; at 28.5 µM (top of the series). Put shortly: as §1
A short description of experiment [13]: qHTS profiling of the MIPE4 collection as inhibitors of Plasmodium falciparum (HB3) proliferation (AID 743347; call rule not given here;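 also: plate controls were DMSO vehicle wells for no effect and artemisinin wells for full effect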). The following applies: P. falciparum HB3 in erythrocytes, SYBR Green DNA, 72 h; at 28.5 µM (top of the series). The method in brief: as §1
Experiment [14] is described as follows: qHTS assay for cell viability of the p53RE-bla HCT-116 cell line (AID 743292). Also: % is scaled to controls: 0 for no effect and ±100 for the full control effect; nearly all actives have a fitted effect of over 55% in size. The method in brief:
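CellSensor p53RE-bla HCT-116 cells, 4,000/well, preincubated 5 h at 37 C, then exposed to compounds in DMSO for 16 h at 37 C. Viability read as CellTiter-Glo luminescence (intracellular ATP) after 30 min at room temperature.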

The nature of experiment [15]: P-glycoprotein substrates identified in KB-8-5-11 adenocarcinoma cell line, qHTS therapeutic library screen (AID 1346987). Also: % is scaled to controls: 0 for no effect and ±100 for the full control effect; nearly all actives have a fitted effect of over 65% in size. The method in brief: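 Human cervical adenocarcinoma KB-8-5-11 cells, selected in colchicine to over-express P-gp and assayed without it, were exposed for 72 h to titrated compounds. An ATP-based luminescent viability signal gave AC50.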

As to `CO[C@H]1C=CO[C@@]2(C)Oc3c(C)c(O)c4c(O)c(c(/C=N/N5CCN(C)CC5)c(O)c4c3C2=O)NC(=O)/C(C)=C\C=C[C@H](C)[C@H](O)[C@@H](C)[C@@H](O)[C@@H](C)[C@H](OC(C)=O)[C@@H]1C`, the Potency in experiment [1] was 15.8 µM (active). Besides, the Potency entry in [2], in [4], in experiment [5] and in experiment [6] was “inactive” in each case. Also, the outcome in [3] was inactive.

As to `OC(C#CCN1CCCC1)(c1ccccc1)c1ccccc1`, the max response in experiment [1] was -3.1% (inactive). Moreover, the Potency result in experiment [2], in experiment [4], in experiment [5] and in [6] was “inactive” each time. Also, in experiment [3], the molecule was called inactive.

On to `CO[C@]12C[C@@H](COC(=O)c3cncc(Br)c3)CN(C)[C@@H]1Cc1cn(C)c3cccc2c13`, for which the max response in [1] is 10.7% (inactive). Moreover, the Potency result in experiment [2], in experiment [4], in experiment [5] and in experiment [6] was “inactive” in each case. Besides, in [3], the molecule was called inactive.

On to `O=C1C(=O)c2ccccc2C(O)=C1C1CCC(c2ccc(Cl)cc2)CC1` (centres undefined), for which the remaining parasite growth % (stronger effect = lower value) in experiment [7] turned out to be 9.76e-05%. Further, the activity, percent of control in experiment [8] turned out to be 3.7%. The same molecule came in with a remaining proliferation (% of control), lower = more inhibition in experiment [9] of 1.19%. In experiment [10], the parasite growth, % of DMSO control was found to be 9.11%. This molecule registered a parasite growth remaining, % of DMSO control (lower = more inhibition) in [11] of 9.71%. The parasite growth, % of control (lower = inhibition) in experiment [12] stood at 18.4%. In [13], this molecule yielded a growth, % of control of 5.96%. The Potency result in experiment [2], in [4], in [5] and in experiment [6] was “inactive” throughout. Moreover, the result in experiment [3] was inactive.

With `CCc1oc2ccccc2c1C(=O)c1cc(I)c(O)c(I)c1`, the max response in experiment [1] is 0.665% (inactive). Moreover, the Potency result in experiment [2], in experiment [4], in experiment [5] and in [6] was “inactive” in each case. Further, the call in experiment [3] was inactive.

Take `C#C[C@]1(O)CC[C@H]2[C@@H]3CCc4cc(OC)ccc4[C@H]3CC[C@@]21C`: the max response in [1] was -2.6% (inactive). Also, the Potency entry in [2], in experiment [4], in experiment [5] and in experiment [6] was “inactive” throughout. For the same molecule, the call in [3] was inactive.

Consider `O[C@@H](c1cc(C(F)(F)F)nc2c(C(F)(F)F)cccc12)[C@H]1CCCCN1`, for which the Potency in [1] was 1.05 µM (active); in experiment [4], 35.5 µM (active). The Potency entry in [2] and in [5] was “inactive” each time. For the same molecule, the molecule was called inactive in experiment [3].

On to `CCN(CC)CCOc1ccccc1C(=O)CCc1ccccc1`, for which, in [1], the max response was -3.28% (inactive). Also, the Potency result in [2], in experiment [4], in [5] and in [6] was “inactive” in each case. The call in experiment [3] was inactive.

Turning to `Oc1ccc(Cl)cc1Cc1cc(Cl)ccc1O`, the max response in [1] was 0.972% (inactive). In addition, the call in experiment [14] and in [3] was inactive. The Potency result in [2], in experiment [5] and in [6] was “inactive” throughout.

With `CC(=O)Nc1ncc([N+](=O)[O-])s1`, the Potency result in experiment [2], in [5], in experiment [15] and in [6] was “inactive” each time. Besides, the molecule was called inactive in [3].

For the molecule `CCO[C@@H]1O[C@H](C(COCc2ccccc2)OCc2ccccc2)[C@H](OCc2ccccc2)[C@H]1O` (some centres undefined), the max response in [1] was -9.56% (inactive). In addition, the Potency entry in [2], in experiment [5] and in experiment [6] was “inactive” each time. Besides, the molecule was called inactive in experiment [3].

In the case of `CCc1oc2ccccc2c1C(=O)c1cc(Br)c(O)c(Br)c1`, the max response in experiment [1] was -6.8% (inactive). In addition, the Potency result in experiment [2], in experiment [5], in experiment [15] and in experiment [6] was “inactive” in each case. Moreover, in experiment [3], the result was inactive.

For the molecule `O=[N+]([O-])c1ccc(/C=N\O)o1`, the Potency result in experiment [2], in experiment [5] and in experiment [6] was “inactive” throughout. The result in [3] was inactive.

As to `O=C(O)CCc1nc2ccccc2[nH]1`, in experiment [1], the max response was 8.17% (inactive). The Potency entry in experiment [2], in [5], in experiment [15] and in [6] was “inactive” throughout. In [3], the result was inactive.

As to `Cc1ccc(O)c([C@H](CCN(C(C)C)C(C)C)c2ccccc2)c1`, the Potency entry in [2], in experiment [5] and in experiment [6] was “inactive” each time. Besides, the result in experiment [3] was inactive.
